Usually AC50 stands for the midpoint of the concentration-response curve, whichever way the signal moves.

From PubChem BioAssay (EPA / NIEHS) come the findings set out here.

Assay [1] has as its target Cellular tumor antigen p53 (Homo sapiens) (UniProt P04637). As to the kind of experiment: TOX21_p53_BLA_p2_ratio: Tox21 HCT-116 p53 Agonism Beta-lactamase Assay, Ratio, Phase 2 (AID 2283592). The procedure, abridged:
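In this cell-based reporter format, HCT116 cells were dosed with chemicals delivered from DMSO by 217-fold dilution and incubated 16 h at 37C. Emission at 460 and 530 nm after 2 h CCF4-AM loading provided the ratio, fitted upward versus DMSO.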

Assay [2] in a line: TOX21_p53_BLA_p4_viability: Viability Assessment in the Tox21 HCT-116 p53 Agonism Beta-lactamase Assay, Phase 4 (AID 2283597).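 Note: hits lower the luminescence signal meaning cytotoxicity.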 The procedure, abridged:
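We seeded HCT116 p53 reporter cells at 4000/well and waited 5 h. We then added compounds in DMSO at a 217-fold dilution and incubated for 16 h. Viability was read as CellTiter-Glo luminescence after 30 min at RT.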

Assay [3] has as its target Cellular tumor antigen p53 (Homo sapiens) (UniProt P04637). As to the kind of experiment: TOX21_p53_BLA_p5_ratio: Tox21 HCT-116 p53 Agonism Beta-lactamase Assay, Ratio, Phase 5 (AID 2283599). In short, it runs like this: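 HCT-116 cells carrying a p53-inducible beta-lactamase reporter were seeded at 4000 cells/well and dosed after 5 h with compound in DMSO (217-fold dilution). After 16 h at 37C, CCF4-AM substrate was added for 2 h, and the 460/530 nm emission ratio was scored as gain-of-signal versus DMSO.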

Assay [4] is described as follows: TOX21_p53_BLA_p5_viability: Viability Assessment in the Tox21 HCT-116 p53 Agonism Beta-lactamase Assay, Phase 5 (AID 2283600). In short, it runs like this: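 Compounds, pinned from DMSO at 217-fold dilution, were left on the cells for 16 h. The viability endpoint was ATP content measured by CellTiter-Glo luminescence, where falling signal reflects cytotoxicity.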

A short description of assay [5]: Tanguay_ZF_120hpf_MORT_legacy: (Legacy) Oregon State University Tanguay Lab 120 Hour Post-fertilization zebrafish Assay for Mortality (AID 2283633). The procedure, abridged: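 Brightfield scoring of embryo death (binary) at 24 and 120 hpf; static exposure 6–120 hpf, 28C, sealed and foil-covered. Pronase-dechorionated 5D wild-type larvae, single embryo per well. DMSO 0.64% v/v; trimethyltin chloride 5uM positive control.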

A short description of assay [6]: TOX21_p53_BLA_p3_viability: Viability Assessment in the Tox21 HCT-116 p53 Agonism Beta-lactamase Assay, Phase 3 (AID 2283593).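 Note: cells exposed to compound for 16 h before reading.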 In short, it runs like this:
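HCT-116 cells (4000/well) rested 5 h at 37C, then got DMSO compounds by pin tool (217-fold dilution) for 16 h at 37C, 5% CO2. After the bla read, CellTiter-Glo was added and luminescence read at 30 min, room temperature.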

Assay [7] can be described thus: Tanguay_ZF_120hpf_YSE_legacy: (Legacy) Oregon State University Tanguay Lab 120 Hour Post-fertilization zebrafish Assay for Yolk Sac Edema (AID 2283634).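 For AC50: actives raise the incidence of yolk sac edema above the DMSO baseline.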 In short, it runs like this:
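Binary brightfield scoring of yolk sac edema at 120 hpf; DMSO baseline, gain-of-signal fitting. Dechorionated 5D larvae, one per well, static exposure 6–120 hpf, 28C, 0.64% DMSO. Dead embryos not scored.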

Assay [8] concerns the target Cellular tumor antigen p53 (Homo sapiens) (UniProt P04637). As to the kind of experiment: TOX21_p53_BLA_p3_ratio: Tox21 HCT-116 p53 Agonism Beta-lactamase Assay, Ratio, Phase 3 (AID 2283596). In short, it runs like this: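 HCT116 p53-bla cells (4000/well) given compound in DMSO (217-fold dilution) after 5 h, incubated 16 h at 37C. CCF4-AM substrate 2 h at room temperature; 460/530 nm emission ratio, gain fitted against DMSO.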

The target is the same in assay [9]. Kind of assay: TOX21_p53_BLA_p4_ratio: Tox21 HCT-116 p53 Agonism Beta-lactamase Assay, Ratio, Phase 4 (AID 2283601). The procedure, abridged: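 HCT116 cells carrying an inducible beta-lactamase reporter were plated at 4000 cells/well, rested 5 h, then exposed to compounds in DMSO (217-fold dilution) for 16 h at 37C. CCF4-AM substrate was loaded 2 h at room temperature; 460/530 nm emission ratio scored gain-of-signal versus DMSO.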

Inconclusive results are not listed. Active and inactive are the calls of the source. Rule for the calls: active = hit-call score of the fitted dose curve at least 0.9, where 1 is the maximum; inconclusive = response in the unintended direction; inactive = score below 0.9.

Sequence of Cellular tumor antigen p53 (Homo sapiens) (P04637 whole entry, looked up): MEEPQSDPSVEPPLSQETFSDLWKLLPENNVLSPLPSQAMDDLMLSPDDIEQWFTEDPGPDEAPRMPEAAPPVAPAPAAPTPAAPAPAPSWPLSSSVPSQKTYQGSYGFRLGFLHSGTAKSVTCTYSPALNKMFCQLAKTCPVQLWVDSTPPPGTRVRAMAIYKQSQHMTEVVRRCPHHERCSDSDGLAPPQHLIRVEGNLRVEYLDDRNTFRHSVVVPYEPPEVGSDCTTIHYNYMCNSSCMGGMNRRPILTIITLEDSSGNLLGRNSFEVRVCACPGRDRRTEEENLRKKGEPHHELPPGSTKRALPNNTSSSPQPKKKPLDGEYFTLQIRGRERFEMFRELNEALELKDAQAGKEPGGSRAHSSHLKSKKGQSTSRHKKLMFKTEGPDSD

Regarding `COCCOCCOCCOC`, the outcome in [1], in assay [2], in assay [3], in assay [4] and in [5] was inactive.

Take `Cn1c(=O)cc(Oc2ccc(F)cc2F)c2cnc(NCC(C)(C)O)nc21`: the molecule was classed as inactive in assay [6], in assay [2] and in assay [5]. Further, the AC50 in [7] is 15.7 µM (active).

With `CC(O)CN(CCN(CC(C)O)CC(C)O)CC(C)O` (stereo not drawn), the result in assay [1], in assay [8], in [2], in assay [3], in assay [4] and in assay [9] was inactive. Further, in [5], the molecule was classed as inactive.

For `CNS(=O)(=O)c1cc(C(=O)N2CCC(CCN3C4CCC3CC(n3c(C)nc5ccccc53)C4)(c3cccc(F)c3)CC2)c(Cl)cc1F` (stereo not drawn), the result in assay [1], in assay [3], in assay [4], in assay [9], in assay [5] and in [7] was inactive. Moreover, the half-maximal activity concentration (AC50) was 46.1 µM (active) in [6] and 16.2 µM (active) in assay [2].

For the molecule `CC(C)=CCCC(C)=CC=O`, the outcome in [1], in [6], in assay [8], in assay [2], in assay [4] and in [9] was inactive. The result in [5] was inactive.

As for `CCCCCCCCO`, the outcome in assay [1], in [6], in assay [8], in assay [4], in assay [9] and in [5] was inactive.

For the molecule `COCCOc1cc2cc(C(=O)NC3CCN(C(C)C)CC3)n(CC(=O)Nc3ccc(Cl)cn3)c2cn1`, the result in assay [6], in assay [8], in [2], in [3], in [4] and in assay [5] was inactive. In addition, the result in assay [7] was inactive.

`CC(=O)c1ccc2c(c1)[C@H](NC(=O)c1ccc(F)cc1)[C@@H](O)C(C)(C)O2`: the molecule was classed as inactive in assay [6], in assay [8], in assay [2], in [3], in assay [4] and in assay [9]. In addition, the call in [5] and in [7] was inactive.

As for `CNCc1ccc(NC(=O)c2c[nH]c3c2C(=O)CCC3)cc1`, the result in [1], in assay [6], in [2], in assay [9] and in assay [5] was inactive.

As for `CCNc1ccccc1`, the outcome in assay [1], in assay [8], in [2], in [3], in assay [9] and in assay [5] was inactive. The result in assay [7] was inactive.

For the molecule `O=C1CCC(N2C(=O)c3ccccc3C2=O)C(=O)N1` (stereo not drawn), the outcome in assay [1], in assay [6], in assay [8], in [2], in [4] and in assay [9] was inactive. Also, the outcome in assay [5] was inactive.

`CC1(C)C(=O)N(Br)C(=O)N1Br`: the outcome in assay [8], in assay [2], in assay [3], in [4], in assay [9] and in assay [5] was inactive. Moreover, the call in [7] was inactive.

For `CC[C@H]1CC[C@H](NCc2cc3c(cc2OC)[C@H]2C[C@H]2C(=O)N3C)[C@H](c2ccccc2)N1`, the outcome in assay [1], in assay [6], in assay [9] and in [5] was inactive. The AC50 in assay [8] was 13.3 µM (active).

For `Cc1ccc(C)c(O)c1`, the outcome in assay [1], in [6], in [8], in assay [3], in [4] and in assay [9] was inactive. Moreover, the result in [5] was inactive.

For the molecule `CC[C@H]1OC(=O)[C@H](C)[C@@H](O[C@H]2C[C@@](C)(OC)[C@@H](O)[C@H](C)O2)[C@H](C)[C@@H](O[C@@H]2O[C@H](C)C[C@H](N(C)C)[C@H]2O)[C@](C)(O)C[C@@H](C)C(=O)[C@H](C)[C@@H](O)[C@]1(C)O`, the outcome in [1], in assay [6], in [8], in assay [3], in assay [4] and in [9] was inactive. Besides, in [5], the molecule was classed as inactive.

Take `Cc1ccc(O)cc1`: the result in assay [1], in [8], in [2], in assay [3], in [4] and in assay [9] was inactive. Also, the molecule was called inactive in [5] and in assay [7].

As for `CCCC(=O)OCC`, the outcome in assay [1], in assay [6], in [8], in assay [5] and in [7] was inactive.

As to `On1ccccc1=S`, the result in [1], in [8], in [2], in assay [3], in [9] and in assay [5] was inactive. The AC50 in [7] was 0.0413 µM (active).

For the molecule `COC(=O)CC(=O)OC`, the result in assay [1], in assay [8], in [2], in assay [3], in [4] and in assay [9] was inactive. The result in assay [5] was inactive.

Take `C1=CCCC=CCCC=CCC1`: the outcome in assay [8], in assay [2], in [3], in [9], in assay [5] and in [7] was inactive.

As for `O=C(O)c1cccc(Oc2ccccc2)c1`, the outcome in [1], in assay [8], in assay [2], in [3], in assay [9] and in [5] was inactive.

In the case of `C1N2CN3CN1CN(C2)C3`, the result in [1], in [6], in assay [8], in assay [2], in assay [4] and in assay [9] was inactive. The molecule was called inactive in [5].

As to `CC(C)=CCC/C(C)=C\CO`, the outcome in [1], in assay [6], in assay [8], in assay [2], in assay [9] and in assay [5] was inactive.

As for `Clc1nc(Cl)c(Cl)c(Cl)c1Cl`, the result in assay [1], in assay [8], in assay [2], in assay [3], in [4] and in assay [9] was inactive. The call in [5] and in [7] was inactive.

For the molecule `Cc1c(-c2cccnc2)c2ccccc2n1CCCCC(=O)O`, the result in assay [1], in assay [8], in assay [3], in assay [9] and in assay [5] was inactive.

Consider `O=C(O)CCN(C1(C(=O)NO)CCCC1)S(=O)(=O)c1ccc(Oc2ccc(F)cc2)cc1`, for which the result in assay [1], in assay [6], in assay [4], in assay [5] and in [7] was inactive.

As to `CC(C)CCCCCCOC(=O)c1ccc(C(=O)OCCCCCCC(C)C)c(C(=O)OCCCCCCC(C)C)c1`, the molecule was called inactive in assay [6], in [8], in [2], in assay [3], in assay [5] and in [7].
